Source: PubChem
Compounds with a hit are over-represented: about 3.9% of the library has one in this group of screens.
AHR activator: activates the human aryl hydrocarbon receptor. P35869. AHR-responsive luciferase reporter cells, luminescence. activation, % at 5 µM. actives 2.5% (n = 320,000); in the data active = activation above about 47%
Target sequence (P35869 whole entry, looked up): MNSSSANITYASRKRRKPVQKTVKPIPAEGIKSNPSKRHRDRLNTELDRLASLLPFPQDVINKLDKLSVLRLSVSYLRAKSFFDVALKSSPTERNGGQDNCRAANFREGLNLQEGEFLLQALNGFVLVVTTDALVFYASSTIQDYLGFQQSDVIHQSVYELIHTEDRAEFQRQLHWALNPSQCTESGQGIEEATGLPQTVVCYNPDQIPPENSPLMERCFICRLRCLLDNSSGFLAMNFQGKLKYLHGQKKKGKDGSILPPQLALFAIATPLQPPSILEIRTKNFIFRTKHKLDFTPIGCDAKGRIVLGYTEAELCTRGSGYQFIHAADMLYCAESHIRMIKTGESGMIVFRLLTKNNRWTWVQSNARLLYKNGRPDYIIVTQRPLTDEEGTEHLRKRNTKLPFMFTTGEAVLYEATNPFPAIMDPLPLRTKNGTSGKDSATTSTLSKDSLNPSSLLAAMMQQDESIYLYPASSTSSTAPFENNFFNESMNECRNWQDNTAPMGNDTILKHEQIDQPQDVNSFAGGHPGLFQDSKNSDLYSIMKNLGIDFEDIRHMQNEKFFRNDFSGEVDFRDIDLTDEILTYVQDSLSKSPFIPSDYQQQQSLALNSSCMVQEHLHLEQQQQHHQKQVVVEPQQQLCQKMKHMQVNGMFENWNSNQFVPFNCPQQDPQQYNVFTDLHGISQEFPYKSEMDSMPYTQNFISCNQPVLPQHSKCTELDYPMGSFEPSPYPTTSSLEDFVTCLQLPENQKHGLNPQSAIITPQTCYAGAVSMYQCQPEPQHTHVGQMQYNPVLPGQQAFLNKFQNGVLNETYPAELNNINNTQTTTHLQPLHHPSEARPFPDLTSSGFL
HIF act: HIF pathway transcriptional activation. AID 1910. actives 0.32% (n = 300,000). U2OS HRE-luciferase reporter, luminescence; normalized: DMSO 0%, desferrioxamine 100%. activation, % at 7.5 µM (by protocol);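 active = mean activation of at least 10% of the iron chelator positive control signal, with at least half of replicates also reaching 10%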
PLCb3 inh: inhibitors of human phospholipase C beta3; Q01970; Purified PLC-beta3, fluorogenic substrate, fluorescence; inhibition, % at 12.2 µM; actives 0.18% (n = 370,000); AID 720704
HGIII-sPLA2 inh: Blocks human group III sPLA2 activity; actives 0.56% (n = 370,000); inhibition, % at 12.2 µM; Q9NZ20; QFRET BODIPY PC-A2 liposome hydrolysis, fluorescence; AID 743126;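 active = inhibition above mean plus 3 SD of compounds lying within the high and low control bounds, cut at about 19% in these data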
CR mimetic SO: caloric restriction mimetics inhibiting age-related superoxide in yeast; AID 2690; superoxide response (% of plate mean), % at 10 µM; actives 0.18% (n = 330,000); S. cerevisiae aged cells, superoxide DHE fluorescence; active compounds read low;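 active = superoxide response under a set limit, about three screen SD below normal, cut at about 65% in these data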;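 note: yeast aged for seven days with compound at 30 °C before DHE staining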
PLCg1 inh: blocks human PLC-gamma1 enzyme activity. P19174. purified PLC-gamma1, fluorogenic substrate, fluorescence. inhibition, % at 12.2 µM. actives 0.84% (n = 370,000). AID 720700; in the data active = inhibition above about 9.5%
PLCg1 ctr: PLC-gamma1 inhibition, counter-screen for PLC-beta3 hits | inhibition, % at 12.3 µM | purified PLC-gamma1, fluorogenic substrate, fluorescence | shares compounds with PLCg1 inh | actives 3.1% (n = 3,300); in the data active = inhibition above about 9.5%
PLCb3 confirm: confirmation of human PLC-beta3 inhibitors | shares compounds with PLCg1 inh | purified PLC-beta3, fluorogenic substrate fluorescence | inhibition, % at 12.3 µM | actives 1% (n = 3,300) | AID 743261
Numbers stand for hits; - = inactive; . = not tested or not shown. Cut-off read from the data, not from the text of the source, unless noted: active = inhibition above about 11%; inactive = the rest.

SMILES	AHR activator	HIF act	PLCb3 inh	HGIII-sPLA2 inh	CR mimetic SO	PLCg1 inh	PLCg1 ctr	PLCb3 confirm
O=C(NC1CCC1)c1ccc(C#Cc2cccc(F)c2)nc1	.	.	-	-	.	-	.	.
O=C(N1CCC(Cc2ccccc2)CC1)n1ncc(C(O)(c2ccccc2)c2ccccc2)n1	.	.	-	-	.	-	.	.
CC(C)=N/N=C(/c1ccc([N+](=O)[O-])cc1)C12CN3CN(CN(C3)C1)C2	-	-	-	-	-	-	.	.
CC(=O)Nc1csc2ccccc12	-	-	-	-	-	-	.	.
NCCCC[C@@H](C(=O)N1CCNCC1)n1cc([C@@H](N)CO)nn1	-	-	12	-	-	-	-	-
CCC(=O)NCCc1nc2ccccc2n1Cc1ccc(C)cc1	-	-	-	-	-	19	-	-
Cc1c(NC(=O)C(C)OC(=O)COc2cccc3c2OC(C)(C)C3)c(=O)n(-c2ccccc2)n1C (stereo not given)	-	-	11	-	-	-	-	-
CCOc1cc(C(c2c(C)[nH][nH]c2=O)c2c(C)[nH][nH]c2=O)cc([N+](=O)[O-])c1O	-	-	-	-	-	-	.	.
Cc1cccc(NC(=O)NCc2ccc3c(c2)OCO3)c1C	-	-	-	-	-	-	.	.
CN(C)C(=O)NC(NC(=S)Nc1ccccc1)C(Cl)(Cl)Cl (stereo not given)	-	-	-	-	-	-	.	.
COc1ccc(N/C(=C\C(=O)c2ccccc2)c2ccccc2)cc1OC	.	.	-	-	.	-	.	.
COc1cccc(CNCCO)c1OCc1ccccc1Cl	-	-	-	-	-	11	-	-
COc1cc(Cl)c(C)cc1NC(=O)CN(C)Cc1cccc(OC)c1OC	-	-	-	-	-	10	-	-
COc1cccc(Nc2cc(N3CCOCC3)c3nonc3c2[N+](=O)[O-])c1	-	-	-	-	-	10	-	-
O=C1COc2ccccc2C(c2nnnn2Cc2ccccc2)N1Cc1cccs1 (stereo not given)	.	.	-	-	.	-	.	.
CCOc1ccccc1-c1nc(-c2ccc(NC(=O)Cc3ccc(OC)cc3)cc2)no1	-	-	-	-	-	-	.	.
CN(C)C(=O)CSc1nnc(CCN)o1	-	-	-	-	-	13	-	-
COc1cccc(NC(=O)N2CCc3ccccc3C2)c1	-	-	-	-	-	-	.	.
O=S(=O)(Nc1ccccc1)N1CCCCC1	.	.	13.1	-	.	10.9	-	-
CCOC(=O)c1cc2c(ccn2C)n1CC(=O)N1C(C)CCCC1C (stereo not given)	-	-	-	-	-	-	.	.
O=C(Nc1ccc(S(=O)(=O)Nc2ncccn2)cc1)c1ccc(Br)s1	-	-	-	-	-	11	-	-
O=C(CCc1n[nH]c(=O)[nH]c1=O)N1CCOCC1	-	-	11	-	-	-	-	-
C[C@H]1CN(S(=O)(=O)C(C)(C)C)[C@@H](CCO)/C1=C\CCO	.	.	-	-	.	11	-	-
COc1cccc(CNC(=O)C[C@H]2CC[C@H]3[C@@H](COc4ccc(NC(=O)c5cccs5)cc4C(=O)N3C)O2)c1	.	.	-	-	.	-	.	.
CCOc1ccc(C(=O)NCc2ccc3c(c2)OCO3)cc1	-	-	-	-	-	-	.	.
SMILES	AHR activator	HIF act	PLCb3 inh	HGIII-sPLA2 inh	CR mimetic SO	PLCg1 inh	PLCg1 ctr	PLCb3 confirm
CCOc1ccc2nc(C)cc(Nc3cccc([N+](=O)[O-])c3)c2c1	-	-	-	-	-	11	-	-
COc1ccc(CN2CCN(C)CC2)cc1OCc1ccccc1	-	-	-	-	-	11	-	-
CCC(=O)Nc1cccc(NC(=S)NC(=O)c2ccccc2C)c1	-	-	-	-	-	9.9	-	-
Cc1ccc([C@H]2N[C@]3(CCCN(Cc4ccco4)C3=O)[C@H]3C(=O)N(Cc4ccccc4)C(=O)[C@@H]23)cc1	.	.	-	-	.	12.2	-	-
CCCCC(=O)Nc1ccc(C)c(O)c1	-	-	11.0	-	-	9.6	-	-
OCC[C@@H]1C[C@@H](O)[C@H](O)[C@]2(CCCO2)O1	-	-	-	-	-	11.9	-	-
CCOC(=O)[C@H]1[C@H]2COc3ccccc3[C@@H]2N2C(=O)CNC(=O)[C@@]12C	-	.	12.7	-	-	-	-	-
CCCNC(=O)C1(C)CCN(C(=O)/C=C/c2ccccc2)C1 (stereo not given)	.	.	-	-	.	-	.	.
CC1=NN(c2ccc(Cl)cc2)C(=O)C1	-	-	-	-	-	13	-	-
CN[C@H]1C[C@H]2c3[nH]c4c(-c5cccc(C)c5)cccc4c3CCN2C[C@H]1[C@H](C)O	.	.	-	-	.	-	.	.
O=C(NCCc1ccccc1)C1CCN(S(=O)(=O)c2cccc3nonc23)CC1	-	-	-	-	-	11	-	-
NS(=O)(=O)c1cccc(NC(=O)c2cc3ccccc3o2)c1	-	-	-	-	-	11	-	-
Cc1nccn1CCCNC(=O)c1nc(Cn2cc([N+](=O)[O-])cn2)no1	-	-	-	-	-	9.6	-	-
C=C(C)CNC(=S)N/N=C/c1ccc(N2CCOCC2)cc1	-	-	-	-	-	-	.	.
Clc1ccccc1CSc1nnc(-c2ccccn2)n1Cc1ccco1	-	-	-	-	-	12	-	-
CC(=O)c1ccc(NC(=O)C2=CC(c3cccs3)=NS(=O)(=O)N2C)cc1	-	-	-	-	-	-	.	.
Cc1c(C(=O)O)cccc1-c1ccc(C=O)o1	-	-	-	-	-	11	-	-
CN(C)CCNC(=O)C(=O)C1C(=O)Nc2ccccc21 (stereo not given)	-	-	-	-	-	-	.	.
CCCCC(=O)Nc1cc(NC(=O)CCCC)cc(C(=O)O)c1	-	-	-	-	-	15.1	-	-
O=C(NCCc1ccc(F)cc1)c1cc2ccccn2n1	.	.	-	-	.	-	.	.
CCn1c(C)c(C)c2cc(C(=O)NC3CCCCCC3)ccc21	-	-	-	-	-	-	.	.
COc1ccc2nc(N/C(N)=N/C(=S)Nc3cccc(C)c3)nc(C)c2c1	-	-	-	-	-	-	.	.
